Test results taken from PubChem BioAssay AID1471 (National Center for Advancing Translational Sciences (NCATS), 2008).
The campaign covered roughly 230,000 compounds. About 310 (0.13%) were called active. Another 2% or so got no clear call; they are omitted. The sample holds actives, similar compounds and a random draw of the others, so the mix is not that of the screen. The call rests on the fitted dose curve; in most records, active means well fitted activation curve with a large enough effect; inconclusive means small, poorly fitted or top-dose-only effect; inactive means no such curve, though single readings can be large or run the other way.

assay: qHTS Multiplex Assay to Identify Dual Action Probes in a Cell Model of Huntington: Cytoprotection (ATP); details: PC12 HTT-Q103 induced, ATP luminescence, 40 h; series mostly up to 56.4 µM; cytoprotection (ATP increase): at the top concentration; further: nearly all actives have a fitted effect of over 45% in size;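 on cytoprotection (ATP increase): toxic huntingtin expression switched on by the ecdysone agonist tebufenozide; % of control where 0% means no effect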
Outline: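 Cells were plated at 1500 per well in phenol red-free DMEM with 5% equine and 5% calf serum. Tebufenozide (100 nM final) and compounds were added, then ATPlite reagent, and luminescence was read.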
Potency means the concentration at half of the fitted maximal effect.

Cytoprotection (ATP increase), inactive:
C=CCC(C)(O)c1ccco1 (stereo not given) 8.72%, Nc1nc(CC(=O)CSc2ccc(Cl)cc2)nc(Nc2ccc(F)cc2)n1 -29.1% [at 10 µM], COc1ccc(-c2noc(-c3ccc(C)cc3)n2)cc1 -47.5%, CSc1ncccc1C(=O)N1CCCC(CCC(=O)NCc2ccccc2F)C1 (stereo not given) 4.93% [at 10 µM], COc1cc(OC)cc(-c2nc3ccccc3c(=O)n2NC(=O)c2cccnc2Cl)c1 -11.8% [at 10 µM], CCCCC/C=C\CC1OC1CCCCCCCC(=O)O (stereo not given), CCCCc1nnc(NC(=O)CSc2nc(C)cc(=O)[nH]2)s1 -6.82%, O=C1CCC[C@@H]2CC(N3CCCCC3)C[C@@H]3CCN1[C@H]23 (stereo not given in full) -15.5% [at 96.6 µM], CC(C)c1cnc(NC(=O)Cc2ccccc2)s1 -2.22%, CC(C)(O)c1ccccc1CC[C@H](SCC1(CC(=O)O)CC1)c1cccc(/C=C/c2ccc3ccc(Cl)cc3n2)c1 -10.2%, CC(=O)OC1C([N+]2(C)CCCCC2)C[C@H]2C3CC[C@H]4C[C@H](OC(C)=O)C([N+]5(C)CCCCC5)CC4(C)C3CCC12C (stereo not given in full) -36.3%, C[C@H]1Cc2c(-c3ccccc3)nc3c(c2CO1)CN(S(=O)(=O)c1ccc(Cl)c2nonc12)CC3 -22.4% [at 10 µM], CNC(=O)C1(C)C=CC2(CCCCC2)N1C(C)=O (stereo not given) 20.6%, COC(=O)C(C(=O)OC)C1c2ccccc2C=C(C2CC2)N1C(=O)OC (stereo not given), COC(=O)[C@@H]1CC2=CC(=O)CC[C@]2(C)[C@@]23O[C@@H]2C[C@@]2(C)[C@@H](CC[C@@]24CCC(=O)O4)[C@H]13 -18%, Cc1ccc(-c2cccc([C@H]3[C@@H]4C=CC[C@@H](C)[C@@H]4C(=O)N3Cc3ccccc3)c2)cc1 -64.7%, Cc1ccccc1CSCCNC(=O)c1ccc(Cl)c(S(=O)(=O)N2CCOCC2)c1 -0.687% [at 10 µM], Nc1nc2c(ncn2[C@@H]2O[C@H](COP(=O)(O)OP(=O)(O)OP(=O)(O)O)[C@@H](O)C2O)c(=O)[nH]1 (stereo not given in full) -90.9%, CC[C@@]12C=C(/C=C/c3ccccc3)[C@](CC)(C1)[C@H](c1ccccc1)CC2=O -0.493%, CCCCCCCC[C@@H](O)/C=C/C=C/C=C\[C@@H](O)CCCC(=O)O 7.03%, CC(Nc1oc(-c2ccccc2)nc1-c1ccccc1)c1ccccc1 (stereo not given) -70.1%, C[C@H]1Cc2c(COc3ccccc3)nc3c(c2CO1)CN(C(=O)Nc1cccc(C#N)c1)CC3 -20.7% [at 10 µM], COC(=O)C/C=C/[C@@H](C)[C@H](NC(=O)OCC(Cl)(Cl)Cl)c1ccccc1 -3.44%, Nc1ccc(N=Nc2ccccc2Cl)c(N)n1 7.07% [at 10 µM], COc1ccc(-c2noc(-c3cccc(OC)c3OC)n2)cc1OC -59.3%, COC(=O)c1c(CCl)noc1C(=O)NC(C)C -17.6%, CC(=O)c1cnn(-c2cc(Oc3ccc(F)cc3)ncn2)c1C -0.119%, CC(O)[C@@H](N)C(=O)O (stereo not given in full) -19.9%, CCOC(=O)C1=C(C(=O)OCC)C(C(=O)OCC)N(S(=O)(=O)C(F)(F)F)c2ccccc21 (stereo not given) -4.86%, COC(=O)C1=C(C(=O)OC)[C@@H]2N(C)c3ccccc3[C@@]23C[C@@H](C(=O)OC)N(C(=O)c2ccco2)C3=N1 -6.19% [at 10 µM], COCOc1cc(OC)ccc1C(=O)/C=C/c1ccc([N+](=O)[O-])cc1 -28.1%, NC(=O)C(=O)N/N=C/c1ccc([N+](=O)[O-])o1 -372%, CC/C=C\C/C=C\C/C=C\C/C=C\C/C=C\C/C=C\CCC(=O)NCCc1ccc(O)c(O)c1 -58.8%, S=C(NCCCc1cnc[nH]1)NCCCN(Cc1ccc(Cl)c(Cl)c1)c1ccc(Br)cn1 -350%, CCCCC/C=C\C/C=C\CCCCCCCCCC(N)=O -31.3%, CCOC(=O)CCNC(=O)N1CCCC(C(=O)c2ccccc2SC)C1 (stereo not given) 2.06% [at 10 µM], CC[C@H](C)[C@@H](NC(=O)O[C@@H]1C(=O)c2cc(OC)ccc2O[C@H]1c1cccc(OC)c1)C(=O)OC -40.8%

Potency, active:
COc1ccccc1-n1nnnc1S(=O)(=O)Cc1ccc(Cl)cc1 25.1 µM, CCCCc1nnc(NC(=O)CSc2nc(N)cc(=O)[nH]2)s1 3.16 µM, CSCCC(=O)N1CCCC(CNC(=O)c2ccccc2Cl)C1 (stereo not given) 2.82 µM
